# TEAD-YAP inh: TEAD-YAP interaction inhibition | HEK-TIYL cells, TEAD-Gal4/YAP UAS-luciferase luminescence | inhibition, % at 9.12 µM | actives 1.4% (n = 640,000) | AID 1259422; in the data active means inhibition above about 32%
# MITF inh: human MITF inhibition, primary screen. O75030. AlphaScreen MITF homodimerization, bead proximity signal. inhibition, % at 2.6 µM. actives 0.91% (n = 650,000). AID 1259374; in the data active means inhibition above about 50%
# GPR151 activ: activators of human GPR151; activation, % at 11.2 µM; actives 1% (n = 650,000); PathHunter beta-arrestin GPR151 cells, luminescence; in the data active means activation above about 4.9%
# Target sequence (Q8TDV0 whole entry, looked up): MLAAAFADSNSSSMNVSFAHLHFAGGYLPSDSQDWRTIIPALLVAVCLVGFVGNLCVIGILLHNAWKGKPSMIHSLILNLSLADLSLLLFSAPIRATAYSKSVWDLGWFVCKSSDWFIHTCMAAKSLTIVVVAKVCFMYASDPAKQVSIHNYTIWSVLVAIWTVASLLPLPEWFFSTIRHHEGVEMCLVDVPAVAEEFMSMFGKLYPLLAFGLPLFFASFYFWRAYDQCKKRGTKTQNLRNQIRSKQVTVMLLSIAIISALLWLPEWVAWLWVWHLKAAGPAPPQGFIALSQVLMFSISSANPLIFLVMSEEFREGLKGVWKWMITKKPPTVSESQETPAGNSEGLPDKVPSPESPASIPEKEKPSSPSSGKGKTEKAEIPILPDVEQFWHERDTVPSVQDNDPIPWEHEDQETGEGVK
# FBW7 activator: activators of human E3 ligase FBW7; AID 1259310; actives 0.13% (n = 650,000); AlphaScreen FBW7–phospho-cyclin E peptide binding, activator screen; normalized activity (activation), % at 26.1 µM; in the data active means normalized activity above about 1.9%;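 further: purified mutant Fbw7 with reduced substrate affinity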
# Hits are given with their value; i = inactive; nt = not tested or not shown. Hits are enriched below; roughly 3.4% of the tested compounds scored in any of these assays.
SMILES,TEAD-YAP inh,MITF inh,GPR151 activ,FBW7 activator
COc1cc(C(C)=O)ccc1OCC(O)CNCC1(N2CCCCC2)CCCCC1 (stereo not drawn),i,i,i,i
CN(C)c1ccc(/C=C(\C(N)=O)c2nc3ccccc3[nH]2)cc1,83,i,i,i
c1cc(-n2cnc(N3CCOCC3)n2)ccc1Nc1ncc2ccc(-c3cn[nH]c3)cc2n1,96,i,i,i
COc1ccccc1C(=O)Nc1ccc2nc(SCC(=O)NCCOc3ccccc3)sc2c1,53,i,i,i
CC(C)(C)c1ccc(C(=O)NCCOc2ccccc2)cc1,36,i,i,i
COc1ccc(NC(=O)CSc2cc(C)c3ccccc3n2)cc1,i,i,i,i
C/C(=N\NC(N)=S)c1ccc([N+](=O)[O-])cc1,36,i,i,i
CCc1c(C)sc2ncn(C3CCN(C(=O)CCn4nc(C)cc4C)CC3)c(=O)c12,i,i,i,i
COc1cccc2cc(C(=O)NCc3ccco3)c(=Nc3ccc(C(=O)O)cc3)oc12,46,i,i,i
O=C(N/N=C\c1ccccc1O)c1cnccn1,i,59,i,i
CCCNC(=O)CCc1nc(-c2ccccc2Cl)no1,i,i,i,i
CCCC(=O)Nc1ccc(-c2nc3cccnc3s2)cc1,i,i,i,i
CNc1nc(Nc2ccc(OC)cc2)c2nccnc2n1,i,i,i,2.9
O=C(NC1CCCCCCCCCCC1)c1ccc([N+](=O)[O-])cc1Cl,i,i,i,i
COc1ccc(-c2nnc(SCC(=O)Nc3ccccc3)n2-c2ccccc2)cc1OC,i,i,i,i
CCOC(=O)N1CCC(N2CCc3nnc(CCNC(=O)C4CCCCC4)n3CC2)CC1,i,i,i,i
c1ccc(-c2nc3ccc(Cc4ccc5nc(-c6ccccn6)[nH]c5c4)cc3[nH]2)nc1,34,i,i,i
O=C(COc1ccccc1)Nc1ccc(Oc2ccc3c(c2)C(=O)NC3=O)cc1,51,i,i,i
COc1cccc(C(=O)Nc2ccc(O)c(C)c2)c1,84,i,i,i
Clc1cc(NOCc2ccccc2)ncn1,i,i,i,i
O=CNc1cccc2c1sc1nc[nH]c(=O)c12,53,i,i,i
CC1CCCN(c2ncnc3c2cnn3-c2ccccc2)C1 (stereo not drawn),84,i,i,i
Cc1ccccc1OCC(=O)Nc1ccc(Oc2ccc3c(c2)C(=O)NC3=O)cc1,52,i,i,i
CCC(=O)Nc1ccc(Oc2ccc3c(c2)C(=O)NC3=O)cc1,i,i,i,i
COc1ccc(C2=NN(C(=O)CSc3nnc(CNC(=O)c4ccco4)n3-c3cc(C)ccc3C)C(c3ccc(OC)cc3)C2)cc1 (stereo not drawn),i,i,i,3.6
SMILES,TEAD-YAP inh,MITF inh,GPR151 activ,FBW7 activator
O=C1OC2(c3ccc(O)cc3Oc3cc(OS(=O)(=O)c4c(F)c(F)c(F)c(F)c4F)ccc32)c2ccccc21 (stereo not drawn),nt,i,i,nt
c1cnc(Nc2nc(Nc3ccc4c(c3)OCO4)c3ncn(-c4ccsc4)c3n2)cn1,i,i,i,i
COc1ccccc1OCC(=O)Nc1ccccc1NC(=O)COc1ccccc1OC,i,i,i,i
Cc1ccc(-c2cc(C(=O)Nc3sc4c(c3C(N)=O)CCCC4)c3ccccc3n2)cc1,i,i,i,i
CCCS(=O)(=O)NCc1c(C)ncc2c1CCN(C(=O)CCc1cccc(OC)c1)C2,i,i,i,i
COCCn1c(C)cc(C2=NNC(=Nc3ccc(C)cc3)SC2)c1C,i,i,i,i
CCn1cc(Br)c(C(=O)Nc2ccccc2SC)n1,i,i,i,i
Cc1ccc(N2C(=O)CSC2c2cccc([N+](=O)[O-])c2)cc1F (stereo not drawn),34,i,i,i
COc1ccc(CC(=O)Nc2ccc3c(c2)OCCO3)cc1OC,i,i,i,i
Cc1cccc(NC(c2ccccn2)c2ccc3ccc(C)nc3c2O)n1 (stereo not drawn),49,i,i,i
Cc1ccc2nc(-c3ccc(N4C(=O)CC(NCCc5c[nH]c6ccccc56)C4=O)cc3)sc2c1 (stereo not drawn),i,i,i,i
Cc1ccccc1NS(=O)(=O)c1ccc(N2CCCC2=O)cc1,47.5,i,i,i
Cc1ccc(C(=O)NCCOc2ccccc2)cc1,73,i,i,i
c1ccc(C2CCC(=NNc3nc4ccccc4[nH]3)CC2)cc1 (stereo not drawn),33,i,i,i
CC(=O)c1oc2ccc3c(C)cc(=O)oc3c2c1C,i,i,i,i
COc1ccc(/C=N/NC(=O)c2cccnc2)cc1Cn1cnc([N+](=O)[O-])n1,45,i,i,i
Cn1cc(CCNC2CCN(c3ccc(C(=O)NC4CCCC4)cc3)CC2)cn1,i,i,i,i
OCCNCCCCOc1cccc(Cl)c1Cl,i,i,i,i
CN1CCN(Cc2cc(CSc3ccccc3)c3cccnc3c2O)CC1,80.7,64.8,i,i
Cc1ccccc1OCC(=O)Nc1ccccn1,42,i,i,i
COc1cccc(CC2=NOC(C(=O)N(C)Cc3cscn3)C2)c1 (stereo not drawn),i,i,i,i
Cc1cccc(Cc2c(C)nc3c(C(=O)N4CCCC4)cnn3c2C)c1,i,i,i,i
COC(=O)C1=CN(CCc2ccccc2)C=C(C(=O)OC)C1c1ccc2c(c1)OCO2,i,i,i,3.2
COc1ccc(CN2CCC(O)CC2)c(OC)c1,i,i,i,i
O=C(Nc1ccc(O)c(-c2nc3ccccc3s2)c1)c1ccc(Cl)c([N+](=O)[O-])c1,i,i,i,i
SMILES,TEAD-YAP inh,MITF inh,GPR151 activ,FBW7 activator
O=C(Nc1cccc(Br)c1)c1cc(S(=O)(=O)N2CCCC2)ccc1Cl,35.2,i,i,i
COc1ccc(CCNC(=O)CSc2nc3ccccc3c(=O)n2NC(=O)Cc2ccccc2)cc1OC,i,i,i,i
COc1ccc(C2C3C(=O)N(c4cccc(C)c4)C(=O)C3ON2c2ccccc2C)c(OC)c1 (stereo not drawn),i,i,i,i
O=C(Nc1ccc2oc(-c3ccccc3F)nc2c1)c1cc([N+](=O)[O-])ccc1Cl,32.2,i,i,i
COc1ccccc1-c1nnc2sc(-c3cc4ccccc4o3)nn12,53,i,i,i
Cc1cccc(C)c1-n1c(=S)sc2c(=O)n(-c3ccccc3)c(SCc3ccccc3F)nc21,46,i,i,i
Cc1ccc(OCCCN2C(=O)c3ccccc3C2=O)c([N+](=O)[O-])c1,i,i,i,i
N#Cc1c(/N=C/c2ccc(O)c(O)c2)sc2c1CCCC2,43,i,i,i
CCc1ccc(C2=CC(c3cccc(OC)c3OC)n3ncnc3N2)cc1 (stereo not drawn),i,i,i,i
CCOc1ccc2nc(N=C(NC(C)=O)NC(C)=O)nc(C)c2c1,i,i,i,i
COc1ccccc1N1CCN(C(=O)CSc2nc3ccccc3c(=O)n2NC(=O)Cc2ccccc2)CC1,i,i,i,i

# Screens as filed in PubChem.
